An excerpt weighted towards active compounds, which were near 19% of everything screened.
IL-1B inflam inh = blocks inflammasome-driven IL-1 beta release. THP-1 LPS/ATP IL-1B secretion, AlphaLISA, 16 h; stronger effect = lower value. activity change, % at 57.5 µM. hit rate 4.7% among 360,000. AID 743279; in the data active = activity change below about -50%; inconclusive = mostly about -30% to -49%
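THP-1 cells pretreated 1 hr with compounds (up to 57.5 uM final), then stimulated with LPS (250 ng/mL final) plus ATP (1.25 mM final); secreted IL-1B measured by AlphaLISA after 16 hr, decreased signal indicating inhibition.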
TDP1 cell CPT = DT40-hTDP1 cell growth loss with CPT | hit rate 12% among 420,000 | Potency, µM (titrated, usually from 46.2 µM), without a hit: at the top dose activity change, negative = growth inhibition, actives largely listed as inhibitors | AID 686979 | chicken DT40 Tdp1-/-;hTDP1 cells + 20 nM CPT, ATP luminescence, 48 h; note: potency is the fitted concentration of half-maximal effect; nearly all actives have a fitted effect of over 55% in size
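Chicken DT40 Tdp1-/- cells stably complemented with human TDP1 were seeded at 400 cells/well in medium containing 20 nM camptothecin, exposed to pin-transferred compounds, and grown at 37 °C for at least 48 hr. Viability was read as ATP luminescence.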
ELG1 DNA repair = blocks ELG1-dependent DNA repair in HEK293T cells; HEK293T ELG1-luciferase reporter, luminescence, 16 h; DNA damage induced by 5-fluorouridine; Potency, µM (series often up to 46.1 µM), without a hit: top-dose activity change, negative = inhibition, actives largely listed as inhibitors; hit rate 2.3% among 330,000; AID 504467; note: potency is the fitted concentration of half-maximal effect; nearly all actives have a fitted effect of over 55% in size
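Cells (2,000 per well) received 5-fluorouridine plus test compound or DMSO and were incubated 16 hr at 37 °C, 5% CO2. Luciferase activity was read by luminescence 30 min after ONE-Glo addition; signal suppression marked inhibition of damage-induced ELG1 function.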
HT1080 IDH1KD tx = kills HT-1080 cells with IDH1 knockdown; HT-1080 IDH1 knockdown viability, ATP luminescence, 48 h; Potency, µM (top dose mostly 46.1 µM), for the others: top-dose activity, negative = toxicity, usual class: cytotoxic; hit rate 2% among 360,000; AID 686971;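 note: potency is the fitted concentration of half-maximal effect; 0% = DMSO wells and -100% = cell-free medium wells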
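Knockdown cells (IDH1KD HT-1080) received compounds 2 h after plating at 750 cells/well and were kept 48 h at 37 °C in 5% FBS RPMI. A CellTiter-Glo luminescence read gave % activity for curve fitting.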
DT40 TDP1 no CPT = qHTS for Inhibitors of human tyrosyl-DNA phosphodiesterase 1 (TDP1): qHTS in cells in absence of CPT | AID 686978, 2013 | hit rate 15% among 420,000 | DT40 Tdp1-/- hTDP1 cells, no CPT, ATP luminescence, 48 h | Potency, µM (highest dose often 46.2 µM), for the others: top-dose activity change, negative = growth inhibition, usual class: inhibitors; note: potency is the fitted concentration of half-maximal effect; nearly all actives have a fitted effect of over 55% in size
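Cells were dispensed at 400 per well, compounds added by pin tool, plates incubated ≥48 hr at 37 °C, then CellTiter-Glo added for 30 min at room temperature before luminescence reading. Line: DT40 Tdp1-/- complemented with hTDP1; camptothecin omitted.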
HT1080NT lethal = kills 2HG-producing HT-1080-NT fibrosarcoma cells; HT-1080-NT fibrosarcoma viability, CellTiter-Glo ATP luminescence, 48 h; Potency, µM (titrated, usually from 46.1 µM), for the others: top-dose activity, negative = less viability, actives largely listed as cytotoxic; hit rate 1.6% among 360,000; AID 686970;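 note: NT is the 2HG producing partner of a matched IDH1 knockdown line; potency is the fitted concentration of half-maximal effect; 0% = DMSO-treated cells and -100% = media-only wells without cells; nearly all actives have a fitted effect of over 55% in size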
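HT-1080-NT; 750 cells/well; 5% FBS RPMI; 48 h compound, 37 degrees C; CellTiter-Glo luminescence; curve fitting and curve-class assignment.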
Numbers without * were called inactive; ? = inconclusive; · = no result given; [ ] = another dose, or the depositor's remark. Unless noted, calls come from the whole dose curve; as a rule, active = well fitted curve in the direction sought with a large enough effect; inconclusive = small, poorly fitted or top-dose-only effect, or another doubt; inactive = no such curve, though single readings can be large; an effect the other way counts as inactive or inconclusive. Unless noted, % is set by controls: 0 for no effect and ±100 for the full control effect.

SMILES	IL-1B inflam inh	TDP1 cell CPT	ELG1 DNA repair	HT1080 IDH1KD tx	DT40 TDP1 no CPT	HT1080NT lethal
CC(=O)c1ccc(S(=O)(=O)N(C)CC(=O)NCc2ccco2)cc1	-14.6	-4.7%	?	-0.5%	-26.0%	-3.9%
CC1(C(=O)Nc2ccc(Cl)c(C(F)(F)F)c2)Cc2c(-c3ccccc3)ccnc2O1 (centres undefined)	-16.7	?	·	-5.4%	?	-2.8%
CCOCCn1c(CN2CCN(c3cccc(Cl)c3)CC2)nc2c1c(=O)n(C)c(=O)n2C	16.3	7.31µM*	?	-4.8%	5.17µM*	-19.0%
COc1ccccc1-c1cnn2c(NC3CCCC3)cc(C)nc12	-20.8	29.1µM*	?	0.0%	20.6µM*	16.6%
CC1CN(C(=S)NC(=O)c2cccc([N+](=O)[O-])c2)CC(C)O1 (centres undefined)	27.7	?	0.6%	-3.2%[9.24 µM]	16.4µM*	0.1%
CCOC(=O)/C(C#N)=C1/C=Cc2ccccc2N1CC	-10.3	-19.8%	20.1%	-3.9%	-8.8%	-3.5%
Cc1c(C2=CCN(S(=O)(=O)c3ccc(Br)cc3)CC2)c2ccccc2n1C	12.1	?	2.2%	10.7%	?	4.1%
COc1ccccc1OCC(=O)Nc1cccc(S(=O)(=O)NC2=NCCCCC2)c1	12.3	-23.9%	5.8%	4.3%	-27.7%	-0.7%
CCC(=O)Nc1ccc(NC(=O)CN2CCCC(C)C2)c(Cl)c1 (centres undefined)	?	-29.8%	6.5%	0.0%	?	9.7%
CSc1ccccc1C(=O)N(CC1CCCO1)c1c(N)n(Cc2ccccc2)c(=O)[nH]c1=O (centres undefined)	22.4	-0.2%	14.5%	-0.3%	-16.1%	1.7%
O=C(/C(=C/O)N=Nc1ccccc1)c1ccco1	-16.2	?	14.0%	-23.2%	?	-2.6%
O=C(Cc1ccccc1)Nc1nc2ccccc2[nH]1	-5.2	13µM*	?	-24.4%	7.31µM*	-2.2%
Cc1ccc(S(=O)(=O)N2CCCCC2)cc1	-1.2	-0.9%	-0.9%	-0.7%	2.4%	-2.2%
COc1cc(CC(=O)OCC(=O)NC2CCCC2)cc(OC)c1OC	5.8	-7.0%	1.6%	6.1%	13.8%	8.5%
CC(=O)Oc1oc(-c2ccccc2)nc1/C=N/c1ccccn1	-101.3*	16.4µM*	?	-0.4%	20.6µM*	11.6%
CN(c1ccccc1)S(=O)(=O)c1ccc(Cl)c(C(=O)NCC(c2ccco2)N2CCCC2)c1 (centres undefined)	-1.3	13µM*	2.9%	-0.6%	13µM*	-0.4%
COc1ccc(C(=O)/C=C/c2ccc(OC3CSC3)cc2)cc1OC	-87.6*	?	16.0%	-23.3%	18.4µM*	?
O=C(c1ccc(S(=O)(=O)Nc2ccccc2)cc1)N1CCC1	-8.2	?	-4.3%	5.3%	-19.6%	4.7%
O=C(Nc1cccc(-c2cn3ccccc3n2)c1)c1cnccn1	142.6	?	?	-1.1%	?	13.0%
Cc1[nH]nc(-c2ccc(OCc3cnn(-c4ccccc4)c3)cc2O)c1Oc1ccccc1F	27.0	?	-16.5%	?	20.6µM*	?
COc1ccc(CCNC(=O)c2ccc(Cn3c(=O)c4ccccc4n(Cc4cc(C)ccc4C)c3=O)cc2)cc1OC	·	-16.8%	·	·	?	·
CCOc1ccc(N(CC(=O)NC2CCCCC2)C(=O)CCCC(=O)Nc2ccccn2)cc1	21.4	8.0%	-0.8%	-11.1%	-5.9%	-1.7%
C/C(CC(=O)Nc1cc(Cl)ccc1Cl)=N\NC(N)=S	-22.0	?	3.5%	-4.4%	-23.4%	-8.4%
Cc1cccc(-c2nc3c(C#N)c[nH]n3c2NC2CCCCC2)c1	·	?	·	·	20.6µM*	·
COc1ccc(C(=O)NCc2nnc(SCC(=O)Nc3ccccc3)n2-c2ccccc2)cc1	·	?	·	·	-22.6%	·
SMILES	IL-1B inflam inh	TDP1 cell CPT	ELG1 DNA repair	HT1080 IDH1KD tx	DT40 TDP1 no CPT	HT1080NT lethal
Cc1ccc(SC[C@H](Cc2ccccc2)N2CCN(CC(C)C)CCC2=O)cc1	-22.6	?	-1.2%	7.9%	18.4µM*	6.6%
CCN(CC)CCNC(=O)c1sc2ncccc2c1-n1cccc1	·	-6.1%	·	·	14.1%	·
C(=N\c1ncnc2sccc12)/NOCc1ccccc1	?	23.1µM*	?	-10.9%[9.24 µM]	9.2µM*	-14.7%
CCc1ccc(S(=O)(=O)NCc2ccc3c(c2)CCN3C(=O)c2ccc(C)cc2)cc1	·	7.31µM*	·	·	8.2µM*	·
COc1ccc(NC(=O)CC2C(=O)Nc3ccccc3N2CC(=O)N2CCCC2)cc1 (centres undefined)	35.1	3.1%	-0.3%	7.9%	16.6%	2.3%
N#Cc1c[nH]n2c(NC3CCCC3)c(-c3ccc(Cl)cc3)nc12	·	?	·	·	16.4µM*	·
O=C(c1ccc2c(c1)OCO2)C1CCCN(Cc2cc(F)ccc2-n2cccn2)C1 (centres undefined)	6.4	-1.2%	-22.6%	-11.9%	-15.5%	-15.4%
Cc1cc(=O)oc2cc(OCC(=O)N/N=C/c3ccccc3O)ccc12	22.7	-5.0%	1.8%	-11.3%	-32.2%	-25.5%
CN(c1ccc(-c2csc(NC(=O)CCCc3nc4ccccc4c(=O)[nH]3)n2)cc1)S(C)(=O)=O	26.3	20.6µM*	·	-12.3%	8.2µM*	-2.9%
CC(C)CCNC(=O)C(=O)Nc1ccc2c(c1)N(S(=O)(=O)c1cccs1)CCC2	62.8	5.17µM*	?	2.59µM*	3.66µM*	3.26µM*
CCOC(=O)N1CCC(NC(=O)c2cc(C(=O)Nc3ccc(S(=O)(=O)N4CCOCC4)cc3)ccc2CO)CC1	6.6	?	?	9.2%	-29.2%	2.3%
CC1(C)Oc2cc3oc(-c4cc(O)cc(O)c4)cc3cc2CC1O (centres undefined)	8.1	20.6µM*	·	-22.5%	?	-3.2%
O=S(=O)(c1ccc2nc(N3CCN(c4ccccc4)CC3)ccc2c1)N1CCCCC1	1.5	-0.6%	18.2%	-0.5%	-21.7%	2.0%
COc1ccccc1Nc1nn2c(=O)c3ccc(C(=O)N4CCCC(C)C4)cc3nc2s1 (centres undefined)	-4.1	11.6µM*	?	-17.2%	23.1µM*	-6.3%

From PubChem BioAssay
